Reference: PubChem BioAssay (NCI)
Several values for one entry are separate records, joined by “and”; a condition that tells them apart may be missing. Equal entries are not always repeated. This is part of a sample that, as a whole, favours compounds with a hit. Of some 83,000 tested, about 20% had one in any assay.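 Growth was measured after 48 h exposure to one concentration of compound in 96-well plates. Values under 10 count as active.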 Activity calls are given as the source filed them.

Legend:
Experiment in all cases: NCI-60 one-dose screen, 48 h (100 = growth as untreated, 0 = no growth, -100 = all killed)
Conditions in all cases: 10 µM unless noted
[1] = test system: NCI-H23 lung
[2] = test system: NCI-H226 lung
[3] = test system: HOP-62 NSCLC
[4] = test system: NCI-H460 lung
[5] = test system: HOP-92 NSCLC
[6] = test system: NCI-H522 lung
[7] = test system: A549/ATCC NSCLC
[8] = test system: 786-0 renal
[9] = test system: COLO 205 colon
[10] = test system: DU-145 prostate
[11] = test system: K-562 leukemia
[12] = test system: MALME-3M melanoma
[13] = test system: MDA-MB-231 breast
[14] = test system: RXF 393 renal
[15] = test system: SF-268 CNS
[16] = test system: SF-295 CNS
[17] = test system: SF-539 CNS
[18] = test system: UACC-257 melanoma
[19] = test system: M14 melanoma
[20] = test system: NCI-H322M lung

Row | Structure (SMILES) | growth [1] | growth [2] | growth [3] | growth [4] | growth [5] | growth [6] | growth [7] | growth [8] | growth [9] | growth [10] | growth [11] | growth [12] | growth [13] | growth [14] | growth [15] | growth [16] | growth [17] | growth [18] | growth [19] | growth [20]
1 | CN(Cc1ccccc1)Cc1ccccc1 | 96.6% (inactive) | 94.1% (inactive) | 93% (inactive) | 110% (inactive) | 91.8% (inactive) | 97.3% (inactive) | 96.7% (inactive) | 99.2% (inactive) | 105% (inactive) | 107% (inactive) | 113% (inactive) | 91.4% (inactive) | 106% (inactive) | 104% (inactive) | 97.1% (inactive) | 112% (inactive) | 99.2% (inactive) | 99.8% (inactive) | 102% (inactive) | 
2 | CCN1CCN(CCNc2nccc(-c3c(-c4cccc(O)c4)nc4sccn34)n2)S1(=O)=O | 87.1% (inactive) and 88.3% (inactive) | 98.9% (inactive) and 99.1% (inactive) | 120% (inactive) and 92.2% (inactive) | 52.7% (inactive) and 47.9% (inactive) | 32.2% (inactive) | 67% (inactive) and 63.1% (inactive) | 86% (inactive) and 70.1% (inactive) | 94.2% (inactive) and 64.3% (inactive) | 24.5% (inactive) and 28.1% (inactive) | 67.1% (inactive) and 55.1% (inactive) | 69.6% (inactive) and 62.7% (inactive) | -11.1% (active) and -23.5% (active) | 64.7% (inactive) and 68.3% (inactive) | 42.8% (inactive) and 61.8% (inactive) | 86.2% (inactive) | 93.3% (inactive) and 98.9% (inactive) | 89.7% (inactive) and 87.3% (inactive) | 1.33% (active) and -7.98% (active) | 5.92% (active) and 8.15% (active) | 
3 | CNC(=O)c1cc(Oc2ccc(NC(=O)Nc3ccc(Cl)c(C(F)(F)F)c3)cc2)ccn1 | -10.2% (active) and -19.9% (active) | -17.8% (active) and -23.1% (active) | 5.13% (active) and 22.5% (inactive) | 6.19% (active) and 2.65% (active) | -22.9% (active) and -30.7% (active) | -18.5% (active) and -38.9% (active) | 3.89% (active) and -36.4% (active) | 16.2% (inactive) and 15.5% (inactive) | -46% (active) and -24.7% (active) | 20.7% (inactive) and 13.7% (inactive) | 1.27% (active) and 29.2% (inactive) | -40.2% (active) and 53% (inactive) | -34% (active) and -34.5% (active) | -35.8% (active) and -56.3% (active) | 25.7% (inactive) and 7.26% (active) | 10.7% (inactive) and 6.13% (active) | -33.4% (active) and 10.8% (inactive) | -26.1% (active) | -4.68% (active) and 5.32% (active) | 
4 | CCCCCCCCCCCCOc1ccccc1C=O | 100% (inactive) | 95.4% (inactive) |  | 102% (inactive) |  | 91.3% (inactive) | 93.3% (inactive) | 109% (inactive) | 109% (inactive) | 111% (inactive) | 83.7% (inactive) |  | 102% (inactive) | 110% (inactive) | 97.5% (inactive) | 99% (inactive) | 102% (inactive) | 96.8% (inactive) | 101% (inactive) | 114% (inactive)
5 | O=C(Nc1ccc(Cl)cc1)c1cc2ccccc2cc1O | 12.2% (inactive) and 4.22% (active) | 54.4% (inactive) and 42.1% (inactive) | 63.6% (inactive) and 5.51% (active) | 8.06% (active) and -15.7% (active) | -9.86% (active) | 26.1% (inactive) and -32.3% (active) | 68.2% (inactive) and 26.4% (inactive) | 67.1% (inactive) and -31.9% (active) | 91.4% (inactive) and 70.4% (inactive) | 29.6% (inactive) and 10% (inactive) | 14.1% (inactive) and 7.46% (active) | 29.4% (inactive) and 17% (inactive) | 52.7% (inactive) and 41.7% (inactive) | 53.6% (inactive) and -17% (active) | 53.6% (inactive) and 24.9% (inactive) | 10.2% (inactive) and 3.7% (active) | 22.7% (inactive) and 12.5% (inactive) | 20.7% (inactive) | 55% (inactive) and 7.47% (active) | 
6 | O=C(CN1CCOCC1)N1CCOCC1 | 110% (inactive) and 104% (inactive) | 105% (inactive) and 113% (inactive) |  | 111% (inactive) and 114% (inactive) | 75.3% (inactive) | 75.3% (inactive) and 101% (inactive) | 103% (inactive) | 102% (inactive) and 108% (inactive) | 115% (inactive) and 105% (inactive) | 120% (inactive) and 117% (inactive) | 102% (inactive) and 108% (inactive) | 90.6% (inactive) | 108% (inactive) and 98.1% (inactive) | 126% (inactive) and 119% (inactive) | 108% (inactive) and 115% (inactive) | 113% (inactive) and 104% (inactive) | 111% (inactive) and 101% (inactive) | 107% (inactive) and 106% (inactive) | 97.4% (inactive) and 106% (inactive) | 92% (inactive) and 110% (inactive)
7 | CCN(CC)CCCC(CNc1ccnc2cc(Cl)ccc12)c1ccc(Cl)cc1 (stereo not drawn) | 48.9% (inactive) and 54.3% (inactive) | 4.19% (active) and 25.2% (inactive) |  | 24.3% (inactive) and -63.6% (active) | -51.5% (active) and -68.6% (active) | -49.4% (active) and -59.6% (active) | 4.3% (active) and 61.4% (inactive) | -83.4% (active) and -97.3% (active) | -61.9% (active) and -85.6% (active) | 34.5% (inactive) and 29.6% (inactive) | -69% (active) and -71% (active) | -91.3% (active) and -77.4% (active) | -58.2% (active) and 38.7% (inactive) | -64.7% (active) and 22.7% (inactive) | -19.4% (active) and -34.3% (active) | -69.7% (active) and -71.8% (active) | -87.6% (active) and -92.2% (active) | -67.8% (active) and -86.2% (active) | -84.7% (active) and -71.4% (active) | -33.5% (active) and 46.5% (inactive)
8 | CCN(CC)CCCC(C)Nc1cnc(C(=O)Nc2cc(F)cc3cccnc23)cn1 (stereo not drawn) | 81.4% (inactive) and -25.1% (active) | 85.1% (inactive) and 49.5% (inactive) |  | 69.5% (inactive) and -75.9% (active) | 37.5% (inactive) and -76.6% (active) | 52.7% (inactive) and -59.4% (active) | 58% (inactive) and 18.9% (inactive) | 68.4% (inactive) and -55.1% (active) | 3.11% (active) and -50.9% (active) | 63.3% (inactive) and -82.2% (active) | 3.95% (active) and 4.95% (active) | -8.34% (active) and -76.1% (active) | 59.4% (inactive) and -55% (active) | 33.8% (inactive) and -84.4% (active) | 51.9% (inactive) and -92.1% (active) | 71.2% (inactive) and 3.03% (active) | 83.1% (inactive) and 8.22% (active) | 76.8% (inactive) and -12.4% (active) | 21.9% (inactive) and -5.6% (active) | 63.8% (inactive) and 0.121% (active)
9 | NC(=S)N/N=C(\c1ccc(Br)cc1)C1CC1 | 94.2% (inactive) and 87.9% (inactive) | 96.7% (inactive) and 87.6% (inactive) |  | 104% (inactive) and 102% (inactive) |  | 98.9% (inactive) | 103% (inactive) | 113% (inactive) and 106% (inactive) | 98.4% (inactive) and 94.5% (inactive) | 96.8% (inactive) and 107% (inactive) | 38% (inactive) and 43.1% (inactive) | 84.3% (inactive) | 67.2% (inactive) | 122% (inactive) and 98.1% (inactive) | 97.2% (inactive) and 103% (inactive) | 93.5% (inactive) and 81.8% (inactive) | 99% (inactive) and 100% (inactive) | 63.1% (inactive) | 88% (inactive) and 84.1% (inactive) | 101% (inactive) and 83.7% (inactive)
